Values joined by “and” are separate entries in the source; they are usually repeats but may differ in a detail not shown here. Equal values may be shown once. Records with an inconclusive call do not appear. Active and inactive are the calls of the source. The call rests on the fitted dose curve; in most records, active means well fitted inhibition curve with a large enough effect; inconclusive means small, poorly fitted or top-dose-only effect; inactive means flat fitted curve, though single readings scatter.
Experiments:
[1] = tested on: CRL-7250; assay: Cytotoxic Profiling of Annotated Libraries Using Quantitative High-Throughput Screening (AID 1296008); details: Five cell lines viability, CellTiter-Glo ATP luminescence, 48-72 h; max response: hits give low values
Outline: (§1)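 Cells exposed to compounds for 48 or 72 hr at 37 degrees Celsius. Viability read as ATP-coupled luminescence with CellTiter-Glo after 10 min at room temperature.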

[2] = tested on: HEK293; assay: as above; details: Five cell lines viability, CellTiter-Glo ATP luminescence, 48-72 h; max response: hits give low values
Outline: as §1

[3] = tested on: HaCat; assay: as above; details: Five cell lines viability, CellTiter-Glo ATP luminescence, 48-72 h; max response: hits give low values
Outline: as §1

[4] = tested on: KB-3-1; assay: as above; details: Five cell lines viability, CellTiter-Glo ATP luminescence, 48-72 h; max response: hits give low values
Outline: as §1

[5] = tested on: NIH3T3; assay: as above; details: Five cell lines viability, CellTiter-Glo ATP luminescence, 48-72 h; max response: hits give low values
Outline: as §1

[6] = tested on: HACAT; assay: qHTS assay to identify novel small-molecules to repurpose for Merkel cell carcinoma treatment (AID 1296009); details: MCC and control cell lines, CellTiter-Glo viability, 72 h; at 44.8 µM (top of the series) unless noted
Outline: (§2)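 Dose-response viability screen; 72 hr exposure at 37 degree celsius; CellTiter-Glo added, 10 min room temperature, luminescence read; RLUs scaled between no-cell and DMSO wells.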

[7] = tested on: HEK293T; assay: as above; details: MCC and control cell lines, CellTiter-Glo viability, 72 h; at 44.8 µM (top of the series) unless noted
Outline: as §2

[8] = tested on: MCC-13; assay: as above; details: MCC and control cell lines, CellTiter-Glo viability, 72 h; series mostly up to 46 µM
Outline: as §2

[9] = tested on: MCC-26; assay: as above; details: MCC and control cell lines, CellTiter-Glo viability, 72 h; series mostly up to 46 µM
Outline: as §2

[10] = tested on: MKL-1; assay: as above; details: MCC and control cell lines, CellTiter-Glo viability, 72 h; series mostly up to 46 µM
Outline: as §2
Further: nearly all actives have a fitted effect of over 60% in size.
On the % scale 0 is the no-effect control and ±100 the full control effect.

CC(O)CN(CCN(CC(C)O)CC(C)O)CC(C)O (stereo not given)
inactive: max response [1] 4.33% | outcome [2] | outcome [3] | max response [4] -16.3% | outcome [5] | outcome [6] | outcome [7] | Potency [8] | Potency [9] | Potency [10]

CCC(=O)c1ccc(O)cc1
inactive: max response [1] 4.24% | outcome [2] | outcome [3] | max response [4] 5.91% | outcome [5] | outcome [6] | outcome [7] | Potency [8] | Potency [9] | Potency [10]

NCCNCCNCCN
inactive: max response [1] 1.87% | outcome [2] | outcome [3] | max response [4] -5.28% | max response [5] -1.13% | outcome [6] | outcome [7] | Potency [8] | Potency [9] | Potency [10]

CCN(CC)CCNC(C(=O)OCCC(C)C)c1ccccc1 (stereo not given)
inactive: max response [1] 1.18% | outcome [2] | outcome [3] | max response [4] 11.9% | outcome [5] | outcome [6] | outcome [7] | Potency [8] | Potency [9] | Potency [10]

O=S(=O)(O)c1cc(I)c(O)c2ncccc12
inactive: max response [1] 1.34% | outcome [2] | outcome [3] | max response [4] -3.56% | max response [5] -0.492% | outcome [6] | outcome [7] | Potency [8] | Potency [9] | Potency [10]

C[C@H]1O[C@H](O[C@H]2[C@H](O)[C@@H](O)[C@@H](O[C@H]3[C@H](O)[C@@H](O)[C@H](O)O[C@@H]3CO)O[C@@H]2CO)[C@H](O)[C@@H](O)[C@@H]1N[C@H]1C=C(CO)[C@@H](O)[C@H](O)[C@H]1O
inactive: outcome [1] | outcome [2] | outcome [3] | max response [4] -3.3% | outcome [5] | outcome [6] | outcome [7] | Potency [8] | Potency [9] | Potency [10]

O=C(Oc1ccccc1C(=O)O)c1ccccc1O
inactive: max response [1] 4.21% | outcome [2] | outcome [3] | max response [4] -14.6% | outcome [5] | outcome [6] | outcome [7] | Potency [8] | Potency [9] | Potency [10]

CCCCCCCCCCCCOS(=O)(=O)O
inactive: outcome [1] | outcome [2] | outcome [3] | max response [4] 16.2% | outcome [5] | outcome [6] | outcome [7] | Potency [8] | Potency [9] | Potency [10]

CCCCC(CC)COC(=O)c1ccccc1O (stereo not given)
inactive: max response [1] -6.25% | outcome [2] | outcome [3] | max response [4] -6.97% | outcome [5] | outcome [6] | outcome [7] | Potency [8] | Potency [9] | Potency [10]

NS(=O)(=O)c1cc2c(cc1C(F)(F)F)NC(Cc1ccccc1)NS2(=O)=O (stereo not given)
inactive: max response [1] -4.39% | outcome [2] | outcome [3] | max response [4] -0.539% | outcome [5] | outcome [6] | outcome [7] | Potency [8] | Potency [9] | Potency [10]

CC(C)(C)NCC(O)COc1ccc(NC(=O)NC2CCCCC2)cc1 (stereo not given)
inactive: outcome [1] | outcome [2] | outcome [3] | max response [4] 0.958% | outcome [5] | outcome [6] | outcome [7] | Potency [8] | Potency [9] | Potency [10]

Nc1ccc(S(=O)(=O)NC(=O)c2ccccc2)cc1
inactive: max response [1] -4.44% | outcome [2] | outcome [3] | max response [4] 18.9% | max response [5] -0.704% | outcome [6] | outcome [7] | Potency [8] | Potency [9] | Potency [10]

Oc1ccc(C(O)CNCCCCCCNCC(O)c2ccc(O)c(O)c2)cc1O (stereo not given)
inactive: max response [1] -1.96% | outcome [2] | outcome [3] | max response [4] 1.48% | max response [5] 0.438% | outcome [6] | outcome [7] | Potency [8] | Potency [9] | Potency [10]

NS(=O)(=O)c1cc2c(cc1Cl)NC(CSCc1ccccc1)=NS2(=O)=O
inactive: max response [1] -1.78% | outcome [2] | max response [3] -9.13% | max response [4] 1.03% | outcome [5] | outcome [7] | Potency [8] | Potency [9] | Potency [10]

c1ccc2c(CC3=NCCN3)cccc2c1
inactive: max response [1] -1.39% | outcome [2] | max response [3] -1.06% | max response [4] -1.96% and -17.3% and -10.3% | max response [5] 1.32% | outcome [7] | Potency [8] | Potency [9] | Potency [10]

Cc1ccc(C(C)C)cc2c(C)ccc1-2
inactive: max response [1] 3.16% | outcome [2] | max response [3] -2.06% | max response [4] -19.4% | outcome [5] | outcome [7] | Potency [8] | Potency [9] | Potency [10]

Cc1cc(CC(=O)O)n(C)c1C(=O)c1ccc(Cl)cc1
inactive: outcome [1] | outcome [2] | max response [3] -1.31% | max response [4] -2.26% and -15.1% | max response [5] -0.54% | outcome [7] | Potency [8] | Potency [9] | Potency [10]

CC(C)(C)C(=O)NCCCC(=O)O
inactive: max response [1] -4.98% | outcome [2] | max response [3] 4.53% | max response [4] -0.595% | outcome [5] | outcome [7] | Potency [8] | Potency [9] | Potency [10]

C#CCN(C)Cc1ccccc1
inactive: max response [1] 4.31% | max response [2] -27.7% | outcome [3] | max response [4] -4.93% | max response [5] 3.32% | outcome [6] | Potency [8] | Potency [9] | Potency [10]

O=C(O)Cc1sc(-c2ccccc2)nc1-c1ccc(Cl)cc1
inactive: max response [1] 3.43% | outcome [2] | outcome [3] | max response [4] -1.67% and -19.6% and -27.8% | max response [5] -0.692% | outcome [6] | outcome [7] | Potency [8] | Potency [9] | Potency [10]

O=C(O)CN1C(=O)c2cccc3cccc(c23)C1=O
inactive: max response [1] -6.05% | outcome [2] | outcome [3] | max response [4] -7.36% | max response [5] 0.928% | outcome [6] | outcome [7] | Potency [8] | Potency [9] | Potency [10]

Nc1cc(=O)[nH]c(N)n1
inactive: outcome [1] | max response [2] 4.25% | outcome [3] | max response [4] -2.08% | max response [5] -15.9% | outcome [6] | Potency [8] | Potency [9] | Potency [10]

O=c1cc[nH]c(=O)[nH]1
inactive: outcome [1] | outcome [2] | max response [3] -1.66% | max response [4] 20.9% | outcome [5] | outcome [7] | Potency [8] | Potency [9] | Potency [10]

Oc1cn2c(n1)Nc1ccc(Cl)c(Cl)c1C2
inactive: outcome [1] | outcome [2] | outcome [3] | max response [4] -2.96% and -14.6% | outcome [5] | outcome [6] inactive [at 17.4 µM] | outcome [7] inactive [at 17.4 µM] | Potency [8] | Potency [9] | Potency [10]

CCn1cc(C(=O)O)c(=O)c2cnc(N3CCNCC3)nc21
inactive: max response [1] -6.3% | outcome [2] | max response [3] -4.47% | max response [4] -0.342% | outcome [5] | outcome [7] | Potency [8] | Potency [9] | Potency [10]

C[C@@H]1CC[C@@]2(OC1)O[C@H]1C[C@H]3[C@@H]4CC[C@H]5C[C@@H](O)CC[C@]5(C)[C@H]4CC(=O)[C@]3(C)[C@H]1[C@@H]2C
inactive: outcome [1] | outcome [2] | outcome [3] | max response [4] 1.37% | outcome [5] | outcome [6] inactive [at 4.96 µM] | outcome [7] inactive [at 4.96 µM] | activity change, negative = cytotoxicity [8] -5.49% [at 4.84 µM] | activity change, negative = cytotoxicity [9] 5.06% [at 4.84 µM] | activity change, negative = cytotoxicity [10] 7.37% [at 4.84 µM]

N[C@@H](CSCCCO)C(=O)O
inactive: max response [1] -1.84% | outcome [2] | max response [3] 2.87% | max response [4] -1.02% | outcome [5] | outcome [7] inactive [at 17.4 µM] | Potency [8] | Potency [9] | Potency [10]

— PubChem BioAssay (NCATS)
